Test results reported in PubChem BioAssay (NCI).
The panel holds about 83,000 compounds, 20% with a hit somewhere; the sample as a whole holds those more often.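 Activity criterion: percent growth below 10, measured after cells in 96-well plates were exposed to a single compound concentration for 48 hours.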 Activity calls are given as the source filed them.

What was measured:
Test in all cases: NCI-60 one-dose screen, 48 h (100 = growth as untreated, 0 = no growth, -100 = all killed)
Conditions in all cases: 10 µM unless noted
NCI-H23 lung = test system: NCI-H23 lung
NCI-H226 lung = test system: NCI-H226 lung
NCI-H322M lung = test system: NCI-H322M lung
HOP-62 NSCLC = test system: HOP-62 NSCLC
NCI-H460 lung = test system: NCI-H460 lung
HOP-92 NSCLC = test system: HOP-92 NSCLC
NCI-H522 lung = test system: NCI-H522 lung
A549/ATCC NSCLC = test system: A549/ATCC NSCLC
786-0 renal = test system: 786-0 renal
COLO 205 colon = test system: COLO 205 colon

Measured: growth

O=C(Nc1cccc(Cl)c1)c1cc([N+](=O)[O-])ccc1O
active: HOP-92 NSCLC 8.95% | NCI-H522 lung -2.45%
inactive: NCI-H23 lung 25.8% | NCI-H226 lung 68.2% | NCI-H322M lung 43.9% | HOP-62 NSCLC 44.2% | NCI-H460 lung 54% | A549/ATCC NSCLC 66.9% | 786-0 renal 63.8% | COLO 205 colon 76.7%

CC1CCc2c(sc(NC(=O)CSc3nnc4ccccn34)c2C(N)=O)C1 (stereo not given)
inactive: NCI-H23 lung 109% | NCI-H226 lung 103% | NCI-H322M lung 121% | HOP-62 NSCLC 110% | NCI-H460 lung 106% | HOP-92 NSCLC 97.8% | NCI-H522 lung 108% | A549/ATCC NSCLC 118% | 786-0 renal 115% | COLO 205 colon 126%

Cc1ccc(Oc2nc3ccccc3cc2-c2nnc(Cn3c(COc4ccccc4)nc4ccccc43)o2)cc1
inactive: NCI-H23 lung 66.5% | NCI-H226 lung 64.9% | NCI-H322M lung 92.3% | HOP-62 NSCLC 49.8% | NCI-H460 lung 94.1% | HOP-92 NSCLC 14.2% | NCI-H522 lung 70.2% | A549/ATCC NSCLC 81.3% | 786-0 renal 62.7% | COLO 205 colon 84.6%

Cc1ccc2c(c1)C(C)Cc1c(ncnc1-n1cnc3ccccc31)N2C (stereo not given)
inactive: NCI-H23 lung 28.9% | NCI-H226 lung 72.4% | NCI-H322M lung 43% | HOP-62 NSCLC 38.1% | HOP-92 NSCLC 62.6% | A549/ATCC NSCLC 31% | 786-0 renal 30.9%
active: NCI-H460 lung 4.64% | NCI-H522 lung -15.3% | COLO 205 colon -11.5%

O=C(Nc1cccc(C(F)(F)F)c1)Nc1ccc(OCc2nnc(-c3ccccc3)o2)c(F)c1
inactive: NCI-H23 lung 35.7% | NCI-H226 lung 56.3% | NCI-H322M lung 61.6% | HOP-62 NSCLC 56.1% | A549/ATCC NSCLC 29.9% | 786-0 renal 60.4% | COLO 205 colon 32.6%
active: NCI-H460 lung 6.12% | HOP-92 NSCLC -8.2% | NCI-H522 lung 1.68%

CCCCCCCC/C=C\CCCCCCCCOc1ccccc1CCOP(=O)(O)OCC[N+](C)(C)C
active: NCI-H460 lung 9.07%
inactive: NCI-H23 lung 90.2% | NCI-H226 lung 95.6% | NCI-H322M lung 106% | HOP-62 NSCLC 42.1% | HOP-92 NSCLC 30.3% | NCI-H522 lung 39.4% | A549/ATCC NSCLC 48.9% | 786-0 renal 82.4% | COLO 205 colon 58.4%

COC(=O)c1ccc(C)cc1
inactive: NCI-H23 lung 97.5% | NCI-H226 lung 106% | NCI-H322M lung 113% | HOP-62 NSCLC 107% | NCI-H460 lung 106% | HOP-92 NSCLC 100% | NCI-H522 lung 97.5% | A549/ATCC NSCLC 103% | 786-0 renal 103% | COLO 205 colon 106%

Cc1ccnc2nc(C(=O)OCC(=O)Nc3ccc(-c4ccccc4)cc3)nn12
inactive: NCI-H23 lung 99.5% | NCI-H226 lung 110% | NCI-H322M lung 112% | HOP-62 NSCLC 94.5% | NCI-H460 lung 119% | HOP-92 NSCLC 69.7% | NCI-H522 lung 107% | A549/ATCC NSCLC 99.3% | 786-0 renal 99.8% | COLO 205 colon 104%

COc1ccccc1OCC(=O)Nc1sc2c(c1C(N)=O)CCC2
inactive: NCI-H23 lung 114% | NCI-H226 lung 80.7% | NCI-H322M lung 105% | HOP-62 NSCLC 49.7% | NCI-H460 lung 25.6% | NCI-H522 lung 84.1% | A549/ATCC NSCLC 85.8% | 786-0 renal 75.1% | COLO 205 colon 86.1%
active: HOP-92 NSCLC 2.69%

COc1cc(/C=C2\C=C(c3ccc(F)cc3)N(Cc3ccccc3)C2=O)cc(OC)c1OC
inactive: NCI-H23 lung 62.6% | NCI-H226 lung 56.7% | NCI-H322M lung 61.4% | HOP-62 NSCLC 108% | NCI-H460 lung 66.4% | HOP-92 NSCLC 35% | NCI-H522 lung 90.6% | A549/ATCC NSCLC 56.4% | 786-0 renal 66.6% | COLO 205 colon 82.7%

O=C(O)c1cn(C2CC2)c2cc(N3CCN(S(=O)(=O)c4ccc(Cl)c(Cl)c4)CC3)c(F)cc2c1=O
active: NCI-H23 lung 1.76% | NCI-H460 lung 5.77% | NCI-H522 lung -21.4% | A549/ATCC NSCLC 6.02% | COLO 205 colon -68.4%
inactive: NCI-H226 lung 41.4% | NCI-H322M lung 21.3% | HOP-62 NSCLC 15.2% | HOP-92 NSCLC 12.2% | 786-0 renal 27.8%

Nc1cccc2c1CN(C1CCC(=O)NC1=O)C2=O (stereo not given)
inactive: NCI-H23 lung 99.4% | NCI-H226 lung 108% | NCI-H322M lung 111% | HOP-62 NSCLC 106% | NCI-H460 lung 102% | HOP-92 NSCLC 22.6% | NCI-H522 lung 56% | A549/ATCC NSCLC 106% | 786-0 renal 107% | COLO 205 colon 111%

C=CCOc1cccc(/C=C/C(=O)c2sc(Nc3cccnc3)nc2C)c1
inactive: NCI-H23 lung 94.1% | NCI-H226 lung 86.1% | NCI-H322M lung 77.6% | HOP-62 NSCLC 68.2% | NCI-H460 lung 81.2% | HOP-92 NSCLC 74.7% | NCI-H522 lung 65.9% | A549/ATCC NSCLC 70.9% | 786-0 renal 51.7% | COLO 205 colon 91.3%

CC(C(=O)n1cc(-c2ccccc2)c(-c2ccccc2)c1)c1ccccc1 (stereo not given)
inactive: NCI-H23 lung 101% | NCI-H226 lung 104% | NCI-H322M lung 110% | HOP-62 NSCLC 95.4% | NCI-H460 lung 104% | HOP-92 NSCLC 90.5% | NCI-H522 lung 102% | A549/ATCC NSCLC 88.7% | 786-0 renal 98% | COLO 205 colon 122%

O=C(Cc1c(F)cccc1Cl)Nc1ccc(S(=O)(=O)Nc2ncccn2)cc1
inactive: NCI-H23 lung 97.6% | NCI-H226 lung 99.4% | NCI-H322M lung 116% | HOP-62 NSCLC 96.2% | NCI-H460 lung 114% | HOP-92 NSCLC 91.1% | NCI-H522 lung 104% | A549/ATCC NSCLC 110% | 786-0 renal 103% | COLO 205 colon 105%

OC1CC2c3ccccc3C1c1ccccc12 (stereo not given)
inactive: NCI-H23 lung 101% | NCI-H226 lung 106% | NCI-H322M lung 114% | HOP-62 NSCLC 108% | NCI-H460 lung 110% | HOP-92 NSCLC 96.2% | NCI-H522 lung 102% | A549/ATCC NSCLC 100% | 786-0 renal 98.9% | COLO 205 colon 112%

COc1ccc([N+](=O)[O-])c(/C=C/C(=O)c2ccccn2)c1
inactive: NCI-H23 lung 91.3% | NCI-H226 lung 84.2% | NCI-H322M lung 83.4% | HOP-62 NSCLC 78.5% | NCI-H460 lung 89.4% | HOP-92 NSCLC 66.9% | NCI-H522 lung 90.1% | A549/ATCC NSCLC 87.8% | 786-0 renal 93.4% | COLO 205 colon 89.1%

CCCOC(=O)C1(O)CCCC1
inactive: NCI-H23 lung 106% | NCI-H226 lung 92.9% | NCI-H322M lung 102% | HOP-62 NSCLC 109% | NCI-H460 lung 108% | HOP-92 NSCLC 89.8% | NCI-H522 lung 75% | A549/ATCC NSCLC 105% | 786-0 renal 105% | COLO 205 colon 118%

COc1ccc(NC(=O)CSc2nc3ccccc3c(=O)n2-c2ccccc2C(F)(F)F)c(OC)c1OC
inactive: NCI-H23 lung 102% | NCI-H226 lung 102% | NCI-H322M lung 116% | HOP-62 NSCLC 78% | NCI-H460 lung 99.4% | HOP-92 NSCLC 77.3% | NCI-H522 lung 112% | A549/ATCC NSCLC 98.3% | 786-0 renal 101% | COLO 205 colon 102%

COc1ccc(C2CC(c3cccs3)=NN2c2ccc(S(=O)(=O)NC(=O)NCc3cccc(OC)c3)cc2)cc1 (stereo not given)
active: A549/ATCC NSCLC 5.45% | COLO 205 colon -63.5%
inactive: NCI-H23 lung 97.6% | NCI-H226 lung 110% | NCI-H322M lung 102% | HOP-62 NSCLC 81% | NCI-H460 lung 109% | HOP-92 NSCLC 87.1% | NCI-H522 lung 87.3% | 786-0 renal 101%

CC(=O)/C=C/c1cc2cc(Cl)ccc2[nH]c1=O
inactive: NCI-H23 lung 87.5% | NCI-H226 lung 85.1% | NCI-H322M lung 90.5% | HOP-62 NSCLC 68% | NCI-H460 lung 78.5% | HOP-92 NSCLC 94.5% | NCI-H522 lung 75.2% | A549/ATCC NSCLC 85.2% | 786-0 renal 74.5% | COLO 205 colon 98.8%

O=C(Nc1ccc(Br)c(Cl)c1)c1cc(F)ccc1O
inactive: COLO 205 colon 41.5%
active: NCI-H23 lung -9.2% | NCI-H226 lung -23.8% | NCI-H322M lung 9.4% | HOP-62 NSCLC 0.0415% | NCI-H460 lung 3.85% | HOP-92 NSCLC -14.4% | NCI-H522 lung 0.474% | A549/ATCC NSCLC 8.88% | 786-0 renal 7.91%

C=CC(=O)N[C@H](/C=C/C(=O)OCC)Cc1ccc(-c2cc(Cl)cc(Cl)c2)cc1
inactive: NCI-H23 lung 76.1% | NCI-H226 lung 68.9% | NCI-H322M lung 92.9% | HOP-62 NSCLC 88.4% | NCI-H460 lung 98.7% | HOP-92 NSCLC 73.7% | NCI-H522 lung 51.1% | A549/ATCC NSCLC 76.4% | 786-0 renal 96% | COLO 205 colon 95.8%

COc1cc2nc(SCc3cc(OC)c(OC)c(OC)c3)n(Cc3ccccc3)c(=O)c2cc1OC
inactive: NCI-H23 lung 20.5% | NCI-H226 lung 49.7% | NCI-H322M lung 45.4% | HOP-62 NSCLC 41.4% | NCI-H460 lung 22.3% | HOP-92 NSCLC 62.7% | A549/ATCC NSCLC 36.9% | 786-0 renal 36.8%
active: NCI-H522 lung -33% | COLO 205 colon 7.38%

CC(=O)OC[Si](C)(C)c1ccccc1
inactive: NCI-H23 lung 112% | NCI-H226 lung 95.9% | NCI-H322M lung 109% | HOP-62 NSCLC 110% | NCI-H460 lung 103% | HOP-92 NSCLC 92.1% | NCI-H522 lung 103% | A549/ATCC NSCLC 95.8% | 786-0 renal 96.9% | COLO 205 colon 117%

CCCCCCCCCN1C(=O)/C(=c2\sc3n(c2=O)C2C(NN=3)N(CC)C(=O)N2CC)c2ccccc21 (stereo not given)
inactive: NCI-H23 lung 10.1% | NCI-H226 lung 89.6% | NCI-H322M lung 77% | HOP-62 NSCLC 45.1% | NCI-H460 lung 46.1% | HOP-92 NSCLC 44.5% | NCI-H522 lung 26.8% | A549/ATCC NSCLC 56% | 786-0 renal 78.4% | COLO 205 colon 93.3%

COc1cccc2nc(Nc3ccc(NC(=O)c4ccc5ncccc5c4)cc3)ccc12
inactive: NCI-H23 lung 92.8% | NCI-H226 lung 97.5% | NCI-H322M lung 81.4% | HOP-62 NSCLC 91.9% | NCI-H460 lung 84.8% | HOP-92 NSCLC 111% | NCI-H522 lung 99.9% | A549/ATCC NSCLC 78.1% | 786-0 renal 42.7% | COLO 205 colon 103%
